Results on 40 molecules are retold here after PubChem BioAssay (NCATS).

SMILES strings stand for the structures. Inconclusive results are not listed. Activity calls are given as the source filed them. Calls come from the whole dose curve; as a rule, active = well fitted cell-killing curve with a large enough effect; inconclusive = small, poorly fitted or top-dose-only effect, or effect the other way; inactive = no such curve, though single readings can be large or run the other way.
Potency is the fitted concentration of half-maximal effect.

The nature of this test: Viability qHTS for spleen associated tyrosine kinase inhibitor (SYKi) drug resistant MV4-11 cells (AID 1963824). Note: nearly all actives have a fitted effect of over 35% in size. To be noted: SYKi-resistant MV4-11 viability, CellTiter-Glo, 72 h; series mostly up to 45 µM; viability, % of control: at the top concentration. An excerpt:
Department of Medicine, Hematology/Oncology
University Hospital Frankfurt, Germany.
Trials have shown promising clinical activity of the selective SYK inhibitor entospletinib in patients with high expressing HOXA9/MEIS1 acute leukemias. As the development of resistance mechanisms is a common problem in the use of targeted drugs, we performed a chemical library screen to identify drug sensitivities in SYK inhibitor resistant AML cells. […] Glucocorticoids are potent immunosuppressants which work in part by inhibiting the transcription of cytokine genes.
Described herein is a viability screen to look for activity in the SYK inhibitor drug resistant cell line against four NCATS compound libraries (MIPE 5.0, NPC, NPACT, and Kinase) totaling 11372 compounds. Active hits were reacquired for confirmation and further secondary assay testing.
SEQUENCE No. (e.g., 1, 2, 3, etc.); […] (e.g., Cells, Incubation, Reagent, etc.); VALUE; DESCRIPTION.
1; Media; 2uL; white, solid-bottom Corning assay plate.
2; Compounds; 23nL; Echo acoustic dispenser.
3; Cell; 5uL; 500 cells per well.
4: Incubation; 72hr; 37 C, 5% CO2, 95% humidity.
5; Reagent; 3uL; CellTiter-Glo reagent (Promega).
6; Incubation; 10min; room temperature.
7; Detection; Luminescence; ViewLux plate reader (PerkinElmer).
NOTES (numbers refer to Sequence numbers above
1. Quantitative high-throughput screening (qHTS) of small molecule compounds was conducted on drug resistant SYKi MV4-11 cell line.
2. Twenty-three nanoliter of small molecule compounds were added to each assay plates using the Echo acoustic dispenser (Beckman Coulter).
3. Cells were seeded into the assay plates at a final density of 500 cells in 5uL of media per well using the Multidrop Combi dispenser.
4. Plates were covered with stainless steel gasketed lids and incubated for 72 hours at standard cell culture conditions.
5. Viability was assessed by adding 3uL of CellTiter-Glo detection reagent (Promega).
6. Plates were covered with gasket lids and incubated for 10 minutes at room temperature.
7. Luminescence was measured on a ViewLux plate reader (PerkinElmer).
(In qHTS, concentration-response curves come from the screen itself.)
As to `COc1ccc2c3c1O[C@H]1[C@@H](O)C=C[C@H]4[C@@H](C2)N(C)CC[C@@]341`, the Potency is 30 µM (active).

Consider `COC[C@H]1OC(=O)c2coc3c2[C@@]1(C)C1=C(C3=O)[C@@H]2CC[C@H](O)[C@@]2(C)C[C@@H]1OC(C)=O`, for which the Potency was 14.6 µM (active).

With `CC1=C[C@H]2O[C@@H]3[C@H](O)[C@@H](O)[C@](C)([C@@]2(CO)C[C@@H]1O)[C@]31CO1`, the Potency is 0.731 µM (active).

With `C[C@@]12C[C@@H](c3ccoc3)OC(=O)C1CC[C@]1(C)[C@H]2[C@H]2C=C[C@]1(O)C(=O)O2` (stereo not given in full), the “viability, % of control” value is 92.1% (inactive).

As to `ClCCN1CCCC1`, the “viability, % of control” value is 94% (inactive).

In the case of `CN1C(=O)C(Cc2ccc3ccccc3c2)N=C(c2ccc(O)cc2)c2cc(Cl)ccc21` (stereo not given), the Potency is 13 µM (active).

With `CNCC(O)c1ccc(O)cc1` (stereo not given), the “viability, % of control” value is 91.2% (inactive).

As to `C/C(=C\c1csc(C)n1)[C@@H]1C[C@@H]2O[C@@H]2CCC[C@H](C)[C@H](O)[C@@H](C)C(=O)C(C)(C)[C@@H](O)CC(=O)O1`, the Potency is 0.0058 µM (active).

As for `CC(NC(C)(C)C)C(=O)c1cccc(Cl)c1` (stereo not given), the Potency result is “inactive”.

On to `Cc1ccc(N=CN(C)C=Nc2ccc(C)cc2C)c(C)c1`, for which the “viability, % of control” value is 80.1% (inactive).

As for `NCc1cccnc1`, the “viability, % of control” value was 84% (inactive).

Consider `Oc1ccc2c(c1)C13CCCC[C@H]1[C@@H](C2)N(CC1CCC1)CC3`, for which the Potency is 10.3 µM (active).

Turning to `COC[C@@H](NC(C)=O)C(=O)NCc1ccccc1`, the “viability, % of control” value is 94.6% (inactive).

Turning to `COC[C@]12CN(C)C3C4[C@H](OC)[C@H]1C3(C(OC)C[C@H]2O)[C@H]1C[C@@]2(O)[C@H](OC(=O)c3ccccc3)[C@@H]1[C@]4(O)[C@@H](O)[C@@H]2OC` (stereo not given in full), the “viability, % of control” value is 77.7% (inactive).

As for `CCCC[N+]1(C)[C@H]2CC(OC(=O)[C@H](CO)c3ccccc3)C[C@H]1[C@H]1O[C@H]12` (stereo not given in full), the “viability, % of control” value was 93.3% (inactive).

For the molecule `CN1CCc2cc3c(cc2[C@H]1[C@@H]1OC(=O)c2c1ccc1c2OCO1)OCO3`, the Potency is 6.51 µM (active).

Take `Oc1ccc2[nH]cc(CCCCN3CC=C(c4ccccc4)CC3)c2c1`: the Potency is 10.6 µM (active).

Consider `CCCCCCCCC(=O)NCc1ccc(O)c(OC)c1`, for which the “viability, % of control” value was 13.6% (inactive).

Regarding `CCCCn1cc(C(=O)c2cccc3ccccc23)c2ccccc21`, the Potency was 18.4 µM (active).

For `C[C@@H]1CCC/C=C/[C@H]2C[C@@H](O)C[C@@H]2[C@@H](O)/C=C/C(=O)O1`, the Potency was 0.146 µM (active).

In the case of `NN=C(N)N`, the “viability, % of control” value is 85.3% (inactive).

On to `O=C(O)c1ccc(=O)[nH]c1`, for which the “viability, % of control” value was 109% (inactive).

With `NCC(CC(=O)O)c1ccc(Cl)cc1` (stereo not given), the viability, % of control is 103% [at 0.588 µM] (inactive).

As to `O=C1N[C@@H](Cc2ccccc2)CN2CCCC[C@@H]12`, the “viability, % of control” value was 77.8% (inactive).

Turning to `CN1C[C@@H]2CN(c3ccc(-c4ccccc4)nn3)C[C@@H]2C1`, the Potency is 0.58 µM (active).

Consider `CCC1NC(=O)C2C(Cl)C(Cl)CN2C(=O)C(C(C)O)NC(=O)CC(c2ccccc2)NC(=O)C(CO)NC1=O` (stereo not given), for which the “viability, % of control” value was 96.4% [at 17.3 µM] (inactive).

For the molecule `C=C1[C@@H](C)[C@H]2[C@H](Cc3ccccc3)NC(=O)[C@]23[C@H](OC(C)=O)/C=C/[C@](C)(O)C(=O)[C@@H](C)C/C=C/[C@H]3[C@@H]1O`, the Potency is 0.731 µM (active).

As to `CC(=O)OC[C@]12C[C@H](OC(=O)CC(C)C)C(C)=C[C@H]1O[C@@H]1[C@H](O)[C@@H](OC(C)=O)[C@@]2(C)[C@@]12CO2`, the Potency is 0.0089 µM (active).

With `C=CCC1=C(C)C(OC(=O)C2C(C=C(C)C)C2(C)C)CC1=O` (stereo not given), the Potency is 9.69 µM (active).

In the case of `CCCC[N+]1(C)[C@@H]2CC(OC(=O)[C@H](CO)c3ccccc3)C[C@H]1[C@@H]1O[C@@H]12` (stereo not given in full), the “viability, % of control” value is 95.8% (inactive).

As for `CC(=O)O[C@H]1C(=O)[C@]2(C)C(O)C[C@H]3OC[C@@]3(OC(C)=O)[C@H]2[C@H](OC(=O)c2ccccc2)[C@]2(O)C[C@H](O)C(C)=C1C2(C)C` (stereo not given in full), the Potency was 6.85 µM (active).

Consider `Cc1cccc(C)c1NC(=O)CN1CCCC1=O`, for which the Potency result is “inactive”.

For the molecule `CC[C@@H](CO)NC(=O)[C@@H]1C=C2c3cccc4c3c(cn4C)C[C@H]2N(C)C1`, the Potency is 9.44 µM (active).

Take `CC1=C2C[C@H]3[C@@H](CC=C4C[C@@H](O)CC[C@@]43C)[C@@H]2CC[C@]12O[C@@H]1C[C@H](C)CN[C@H]1[C@H]2C`: the Potency is 14.8 µM (active).

Take `CC[C@H](O)C(C[C@H](C)N(C)C)(c1ccccc1)c1ccccc1`: the “viability, % of control” value was 101% [at 91.9 µM] (inactive).

In the case of `CCCCN1[C@@H]2CC[C@H]1CC(OC(c1ccc(F)cc1)c1ccc(F)cc1)C2` (stereo not given in full), the Potency is 8.2 µM (active).

Take `CN1CCN(C(=O)O[C@H]2c3nccnc3C(=O)N2c2ccc(Cl)cn2)CC1`: the “viability, % of control” value was 70.7% (inactive).

Regarding `CO[C@H]1[C@H](O)[C@H](O[C@H]2CC[C@]3(C=O)C4CC[C@]5(C)[C@H](C6=CC(=O)OC6)CC[C@]5(O)C4CC[C@@H]3C2)O[C@@H](C)[C@@H]1O` (stereo not given in full), the Potency is 0.02 µM (active).

Turning to `CNC(=O)NC(O)C(Cl)(Cl)Cl` (stereo not given), the “viability, % of control” value was 86.5% (inactive).

In the case of `CC(=O)OC[C@]12C[C@H](O)C(C)=C[C@H]1O[C@@H]1[C@H](O)[C@@H](O)[C@@]2(C)[C@]12CO2`, the Potency was 0.805 µM (active).
